HT1080 IDH1KD tx – toxicity to HT-1080 IDH1 knockdown cells (counter line). AID 686971. HT-1080 IDH1 knockdown viability, ATP luminescence, 48 h. 360,000 tested, 2% active. Potency, µM (highest dose often 46.1 µM), for the others: top-dose activity, negative = toxicity, hits mostly cytotoxic;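 further: potency means the concentration at half of the fitted maximal effect; 0% = DMSO wells and -100% = cell-free medium wells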
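Cytotoxicity counter-line: IDH1KD HT-1080, 48 h, CellTiter-Glo. Curves classed by r2, magnitude and activity.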
DT40 TDP1 no CPT – qHTS for Inhibitors of human tyrosyl-DNA phosphodiesterase 1 (TDP1): qHTS in cells in absence of CPT; Potency, µM (highest dose often 46.2 µM), for inactives: at the top dose activity change, negative = growth inhibition, hits mostly inhibitors; 420,000 tested, 15% active; DT40 Tdp1-/- hTDP1 cells, no CPT, ATP luminescence, 48 h; further: potency means the concentration at half of the fitted maximal effect; nearly all actives have a fitted effect of over 55% in size
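Growth of hTDP1-complemented DT40 Tdp1-knockout cells is measured by ATP luminescence after at least 48 hr compound exposure at 37 °C, with DMSO substituting for the 20 nM CPT used in the parallel screen.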
TDP1 cell CPT – growth inhibition of DT40 Tdp1-/-;hTDP1 cells with camptothecin (screen for TDP1 inhibitors); chicken DT40 Tdp1-/-;hTDP1 cells + 20 nM CPT, ATP luminescence, 48 h; AID 686979; 420,000 tested, 12% active; Potency, µM (doses to about 46.2 µM), for the others: top-dose activity change, negative = growth inhibition, actives largely listed as inhibitors; further: potency means the concentration at half of the fitted maximal effect; nearly all actives have a fitted effect of over 55% in size
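Chicken DT40 Tdp1-/- cells complemented with human TDP1, 400 cells/well, exposed to compounds plus 20 nM camptothecin for at least 48 h at 37 C; viability read as ATP content by CellTiter-Glo luminescence.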
IL-1B inflam inh – inflammasome signaling inhibition, IL-1 beta readout; activity change, % at 57.5 µM; THP-1 LPS/ATP IL-1B secretion, AlphaLISA, 16 h; stronger effect = lower value; 360,000 tested, 4.7% active; AID 743279; in the data active means activity change below about -50%; inconclusive means mostly about -30% to -49%
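Secreted IL-1B measured by AlphaLISA bead assay after 16 h compound exposure of THP-1 cells; compounds (final up to 57.5 uM) added 1 h before LPS (250 ng/mL) and ATP (1.25 mM) stimulation; lower signal means less secretion.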
HT1080-NT tox – kills 2HG-producing HT-1080-NT fibrosarcoma cells | HT-1080-NT fibrosarcoma viability, CellTiter-Glo ATP luminescence, 48 h | Potency, µM (titrated, usually from 46.1 µM), for inactives: at the highest dose activity, negative = less viability, actives largely listed as cytotoxic | 360,000 tested, 1.6% active | AID 686970;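 further: NT is the 2HG producing partner of a matched IDH1 knockdown line; potency means the concentration at half of the fitted maximal effect; 0% = DMSO-treated cells and -100% = media-only wells without cells; nearly all actives have a fitted effect of over 55% in size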
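HT-1080-NT fibrosarcoma cells (2HG-overproducing), 750 cells/well in RPMI with 5% FBS, dosed after 2 h and incubated 48 h at 37C. CellTiter-Glo luminescence normalized to DMSO and no-cell wells; concentration-response curves fitted and classed.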
Starred values were filed as active, the others as inactive. A selection: hits, their analogues and other compounds. The true share with any hit is near 19%. Unless noted, the call rests on the fitted dose curve; in most records, active means well fitted curve in the direction sought with a large enough effect; inconclusive means small, poorly fitted or top-dose-only effect, or another doubt; inactive means no such curve, though single readings can be large; an effect the other way counts as inactive or inconclusive. Unless noted, on the % scale 0 is the no-effect control and ±100 the full control effect.

How did CC(C)c1ccc(NS(=O)(=O)c2ccc3c(c2)oc(=O)n3C)cc1 do in these assays?
HT1080 IDH1KD tx: 1%; DT40 TDP1 no CPT: inconclusive; TDP1 cell CPT: 18µM*; IL-1B inflam inh: 16; HT1080-NT tox: -4%

How did Cc1ccc(C(=O)N/N=C/c2cccnc2)cc1Cl do in these assays?
HT1080 IDH1KD tx: -3%; DT40 TDP1 no CPT: -14%; TDP1 cell CPT: 0%; IL-1B inflam inh: -8; HT1080-NT tox: -4%

How did CN(N=Cc1ccccc1)C(=S)Nc1ccccc1 do in these assays?
HT1080 IDH1KD tx: 9%; DT40 TDP1 no CPT: 12µM*; TDP1 cell CPT: -76%; IL-1B inflam inh: 44; HT1080-NT tox: -1%

How did CCOc1ccc(NC(=O)c2nc(S(=O)(=O)Cc3ccccc3F)ncc2Cl)cc1 do in these assays?
DT40 TDP1 no CPT: 0.33µM*; TDP1 cell CPT: 0.37µM*

What do the screens show for `COc1ccc(C(=O)Nc2ccc3nc(N4CCCCC4)cc(C)c3c2)c(OC)c1`?
DT40 TDP1 no CPT: inconclusive; TDP1 cell CPT: -24%

Results for O=C(Cc1ccc(Cl)c(Cl)c1)NNC(=S)NCC1CCCO1 (stereo unspecified) ?
HT1080 IDH1KD tx: -4%; DT40 TDP1 no CPT: -2%; TDP1 cell CPT: -3%; IL-1B inflam inh: -7; HT1080-NT tox: 17%

What do the screens show for `O=C(NCCc1ccc(Cl)cc1)c1cccn1-c1nnc(N2CCCCC2)s1`?
DT40 TDP1 no CPT: 23µM*; TDP1 cell CPT: inconclusive

How did C=CCN1C(=O)c2ccc(C(=O)NCC(=O)Nc3c(C)cc(C)cc3C)cc2C1=O do in these assays?
HT1080 IDH1KD tx: 4%; DT40 TDP1 no CPT: -5%; TDP1 cell CPT: -1%; IL-1B inflam inh: 7; HT1080-NT tox: 4%

Results for CCC(OC(=O)c1nsc(Cl)c1Cl)C(=O)NC(C)(C)C (stereo unspecified) ?
HT1080 IDH1KD tx: -3%; DT40 TDP1 no CPT: 18%; TDP1 cell CPT: -9%; IL-1B inflam inh: 5; HT1080-NT tox: -5%

How did COc1ccc(-c2onc(C)c2C)cc1S(=O)(=O)N(C)Cc1ccccc1 do in these assays?
DT40 TDP1 no CPT: 23µM*; TDP1 cell CPT: 21µM*

How did C/C(=N\NC(=O)c1ccncc1)C12CC3CC(CC(C3)C1)C2 do in these assays?
HT1080 IDH1KD tx: 12%; DT40 TDP1 no CPT: inconclusive; TDP1 cell CPT: -17%; IL-1B inflam inh: 2; HT1080-NT tox: 2%

What do the screens show for `Cc1cc(O)ccc1-c1cc(C(=O)NCc2ccc(F)cc2)[nH]n1`?
HT1080 IDH1KD tx: inconclusive; DT40 TDP1 no CPT: -24%; TDP1 cell CPT: inconclusive; IL-1B inflam inh: 32; HT1080-NT tox: inconclusive

How did COc1ccc(C(=O)NC(C)CCc2ccccc2)cc1 (stereo unspecified) do in these assays?
HT1080 IDH1KD tx: 14%; DT40 TDP1 no CPT: -10%; TDP1 cell CPT: -6%; IL-1B inflam inh: -1; HT1080-NT tox: 10%

How did CCOC(=O)C1CCN(Cc2ccc(OC)c(OCc3ccccc3)c2)CC1 do in these assays?
HT1080 IDH1KD tx: -3%; DT40 TDP1 no CPT: 18µM*; TDP1 cell CPT: 13µM*; IL-1B inflam inh: 5; HT1080-NT tox: -8%

How did COc1ccc(Cl)cc1NC(=O)CN(C)CC(=O)Nc1ccc(S(N)(=O)=O)cc1 do in these assays?
HT1080 IDH1KD tx: -9%; DT40 TDP1 no CPT: -10%; TDP1 cell CPT: -3%; IL-1B inflam inh: -18; HT1080-NT tox: -10%

What do the screens show for `Cc1cc(C)nc(SC2CC(=O)N(c3ccc(Cl)cc3)C2=O)n1` (stereo unspecified)?
HT1080 IDH1KD tx: 1%; DT40 TDP1 no CPT: 21µM*; TDP1 cell CPT: inconclusive; IL-1B inflam inh: 15; HT1080-NT tox: 6%

How did COCCCNc1nc(SCc2ccccc2)nc2sc3c(c12)CCC3 do in these assays?
HT1080 IDH1KD tx: 12%; DT40 TDP1 no CPT: 21µM*; TDP1 cell CPT: inconclusive; IL-1B inflam inh: 7; HT1080-NT tox: -2%

How did O=C(/C=C/c1ccc([N+](=O)[O-])cc1)N1CCN(Cc2ccccc2)CC1 do in these assays?
HT1080 IDH1KD tx: -6%; DT40 TDP1 no CPT: inconclusive; TDP1 cell CPT: inconclusive; IL-1B inflam inh: -10; HT1080-NT tox: 3%

Results for CCOc1ccccc1NC(=O)c1cc2c(Cl)nc3ccccc3c2s1 ?
DT40 TDP1 no CPT: -3%; TDP1 cell CPT: 13%

Results for CCOCCCNC(=O)c1cc2c(-c3ccc(OC)c(OC)c3)nn(C)c2s1 ?
DT40 TDP1 no CPT: 18µM*; TDP1 cell CPT: 7.3µM*

Results for NC(=O)C(NN=C(c1ccccc1)c1ccccc1)c1ccccc1 (stereo unspecified) ?
HT1080 IDH1KD tx: 3%; DT40 TDP1 no CPT: inconclusive; TDP1 cell CPT: -29%; IL-1B inflam inh: -21; HT1080-NT tox: -5%

How did C/C(Cn1cnc([N+](=O)[O-])n1)=N\NC(=O)c1ccc(Br)cc1 do in these assays?
HT1080 IDH1KD tx: 1%; DT40 TDP1 no CPT: -1%; TDP1 cell CPT: -8%; IL-1B inflam inh: -1; HT1080-NT tox: 5%

How did CC(C)Cc1cc(CN2CCC(CO)(Cc3cccc(C(F)(F)F)c3)CC2)[nH]n1 do in these assays?
HT1080 IDH1KD tx: inconclusive; DT40 TDP1 no CPT: inconclusive; TDP1 cell CPT: inconclusive; IL-1B inflam inh: -82*; HT1080-NT tox: inconclusive

What do the screens show for `Cc1ccc(-n2ncc3c(=O)n(CC(=O)NCc4ccco4)cnc32)cc1C`?
HT1080 IDH1KD tx: inconclusive; DT40 TDP1 no CPT: 6.5µM*; TDP1 cell CPT: 10µM*; IL-1B inflam inh: 21; HT1080-NT tox: inconclusive

How did O=C(N/N=C/c1ccccn1)c1ccc(Cl)cc1 do in these assays?
HT1080 IDH1KD tx: inconclusive; DT40 TDP1 no CPT: 12µM*; TDP1 cell CPT: 12µM*; IL-1B inflam inh: -101*; HT1080-NT tox: -21%

How did CNC(=O)/C(C#N)=C/c1cccc(Oc2ccccc2)c1 do in these assays?
HT1080 IDH1KD tx: inconclusive; DT40 TDP1 no CPT: 23µM*; TDP1 cell CPT: 26µM*; IL-1B inflam inh: -102*; HT1080-NT tox: -18%

What do the screens show for `Cc1cccc(-n2c(SCC(=O)N3CCC(C(=O)O)CC3)nc3ccccc3c2=O)c1C`?
HT1080 IDH1KD tx: -2%; DT40 TDP1 no CPT: -2%; TDP1 cell CPT: -6%; IL-1B inflam inh: -5; HT1080-NT tox: -10%
